# Screens as filed in PubChem.
# Shown are actives, neighbours in structure and some others; about 4.6% of the full set was active somewhere.
# Tau fluor counter: Counterscreen qHTS for Inhibitors of Tau Fibril Formation, Fluorescence Polarization; tau K18 P301L Alexa594 fluorescence, heparin fibrillization; Potency, µM (titrated, usually from 57.7 µM), inactives show at the top dose activity change, negative = decrease; 0.93% of 280,000 active; also: potency is read from the fitted curve at half-maximal effect; nearly all actives have a fitted effect of over 55% in size
#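 Human tau K18 P301L (15 uM unlabeled, 0.24 uM Alexa 594-labeled) in 100 mM sodium acetate pH 7 with 20 uM heparin, 6 hr at 37 C. ThT 30 uM added, 1 hr ambient; Alexa 594 FP and total fluorescence read at 555/632 nm.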
# TRb SRC2 PPI: qHTS for Inhibitors of the Interaction of Thyroid Hormone Receptor and Steroid Receptor Coregulator 2 | AID 1469, 2008 | 0.065% of 280,000 active | Thyroid hormone receptor beta (Homo sapiens), P10828 | TRbeta-SRC2 peptide binding, fluorescence polarization; receptor liganded with 1 µM T3 | Potency, µM (doses to about 106 µM), for the others: top-dose activity change, negative = inhibition, most hits filed as inhibitors;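 also: potency is read from the fitted curve at half-maximal effect; plate controls were bound peptide for no effect and peptide without receptor for full effect; nearly all actives have a fitted effect of over 50% in size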
# Target sequence (P10828 whole entry, looked up): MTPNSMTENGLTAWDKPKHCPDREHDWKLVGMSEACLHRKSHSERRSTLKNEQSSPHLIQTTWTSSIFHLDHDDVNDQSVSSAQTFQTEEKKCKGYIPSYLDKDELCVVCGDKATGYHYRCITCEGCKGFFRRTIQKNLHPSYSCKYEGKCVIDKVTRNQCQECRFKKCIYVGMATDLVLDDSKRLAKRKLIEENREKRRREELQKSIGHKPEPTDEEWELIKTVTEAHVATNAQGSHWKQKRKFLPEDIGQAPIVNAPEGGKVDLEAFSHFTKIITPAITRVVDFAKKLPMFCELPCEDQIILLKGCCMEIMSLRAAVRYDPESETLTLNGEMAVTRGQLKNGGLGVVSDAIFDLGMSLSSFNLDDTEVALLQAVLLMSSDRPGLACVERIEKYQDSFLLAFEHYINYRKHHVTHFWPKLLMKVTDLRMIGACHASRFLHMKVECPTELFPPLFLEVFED
#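 Binding of a 20-amino-acid Texas Red SRC2 peptide (20 nM) to TRb ligand-binding domain (0.6 uM) with agonist T3 at 1 uM was followed by fluorescence polarization after a 5 hr room-temperature incubation.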
# PNC inhibitor: High Content Assay for Compounds that inhibit the Assembly of the Perinucleolar Compartment | PC3M PTB-GFP, PNC prevalence imaging, 16 h; hits give low values | activity change (PNC), negative = inhibition, % at 10 µM | 3.1% of 140,000 active | AID 2417, 2010;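 active = readout at or below -70, meaning at least 70% loss of cells showing the perinucleolar compartment, a nuclear body marking cancer cells; inconclusive = readout between -30 and a set limit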;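 also: plate controls were DMSO wells for no effect and camptothecin positive control wells for full effect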
#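 Compounds are pinned in duplicate onto adhered PC3M cells stably expressing GFP-tagged PTB and incubated 16 h at 37 C. Cells are then fixed, nuclei stained with Hoechst, and PNC-positive cells counted.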
# Tau fibril FP: qHTS for Inhibitors of Tau Fibril Formation, Fluorescence Polarization; 0.39% of 280,000 active; Microtubule-associated protein tau (Homo sapiens), P10636; K18 P301L tau heparin fibrillization, Alexa594 FP, 6 h; AID 1468, 2008; Potency, µM (doses to about 57.7 µM), for the others: top-dose activity, negative = inhibition, actives largely listed as inhibitors; also: potency is read from the fitted curve at half-maximal effect; nearly all actives have a fitted effect of over 55% in size
# Target sequence (P10636 561-689 P618L limits assumed): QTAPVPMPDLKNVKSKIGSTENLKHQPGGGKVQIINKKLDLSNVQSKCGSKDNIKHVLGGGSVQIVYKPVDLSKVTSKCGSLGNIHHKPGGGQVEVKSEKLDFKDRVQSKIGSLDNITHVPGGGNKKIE
#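 Heparin (20 uM) drove fibril formation of recombinant tau K18 P301L, 15 uM unlabeled with 0.24 uM Alexa 594 label, for 6 hr at 37 C in 100 mM sodium acetate pH 7. Fluorescence polarization (555/632 nm) read 1 hr after 30 uM ThT.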
# TR SRC2 fluor cs: Total Fluorescence Counterscreen for Inhibitors of the Interaction of Thyroid Hormone Receptor and Steroid Receptor Coregulator 2 | TRb/SRC2 Texas Red total fluorescence interference | Potency, µM (highest dose often 106 µM), for the others: at the highest dose fluorescence change, negative = quenching | 0.29% of 280,000 active; active = well fitted curve in either direction with a large enough effect; inconclusive = small, poorly fitted or top-dose-only effect; also: potency is read from the fitted curve at half-maximal effect
#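 Flags fluorescent or light-absorbing compounds by total fluorescence, S + 2P, at 555 nm excitation and 632 nm emission. Mixture: 20 nM Texas Red SRC2 peptide, 0.6 uM human TRb LBD, 1 uM T3, 5% DMSO; compound exposure 5 h at ambient temperature.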
# Tau ThT inhib: qHTS for Inhibitors of Tau Fibril Formation, Thioflavin T Binding; recombinant tau K18 P301L (four-repeat tau fragment), heparin-induced fibrillization, ThT fluorescence; 2.1% of 270,000 active; Microtubule-associated protein tau (Homo sapiens), P10636; Potency, µM (titrated, usually from 57.4 µM), for the others: at the top dose activity, negative = inhibition, most hits filed as inhibitors; also: potency is read from the fitted curve at half-maximal effect; nearly all actives have a fitted effect of over 55% in size
#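 K18 P301L tau (15 uM + 0.24 uM Alexa 594-tagged), heparin 20 uM, NaOAc pH 7, 6 h 37 C; ThT 30 uM, 1 h RT, ex 450/em 510 nm.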
# * hit, by the source's call; ? = inconclusive; · = no result shown; [ ] = another dose, or the depositor's remark. Unless noted, calls follow the shape of the dose curve; as a rule, active = well fitted curve in the direction sought with a large enough effect; inconclusive = small, poorly fitted or top-dose-only effect, or another doubt; inactive = no such curve, though single readings can be large; an effect the other way counts as inactive or inconclusive. Unless noted, % is scaled to controls: 0 for no effect and ±100 for the full control effect.
SMILES,Tau fluor counter,TRb SRC2 PPI,PNC inhibitor,Tau fibril FP,TR SRC2 fluor cs,Tau ThT inhib
CCOC(=O)N1[C@@H]2C=C(C)[C@@H]2[C@@H]2[C@@H](C)C(=O)N21,4%,-8%,9,-4%,-3%,-1%
Cc1ccnc(NS(=O)(=O)c2ccc(NS(=O)(=O)c3ccccc3)cc2)n1,-4%,0%,-100*,-13%,0%,-1%
O=C(COc1ccccc1)Nc1ccccc1NS(=O)(=O)c1cccs1,-12%,1%,-100*,-6%,-3%,-1%
Cc1ccc2nc(C)c(C(=O)N/N=C/c3ccccc3[N+](=O)[O-])cc2c1,-7%,-7%,29,-3%,-1%,-9%
CC(=O)/C=C(\C)N=Nc1c(O)[nH]c2ccccc12,-11%,-1%,·,-4%,-3%,7.9µM*
Cc1ccc2c(CC(=O)OCc3csc(C)n3)coc2c1,-2%,-1%,-100*,2%,-2%,-3%
COc1cccc(NS(=O)(=O)c2ccc3[nH]cc(C(=O)NCCC(C)C)c(=O)c3c2)c1,?,-14%,36,?,-1%,2%
COc1nc(-c2ccccc2)cc(-c2ccc(OC)c(OC)c2)n1,-27%,-8%,?,-6%,-1%,-13%
c1csc(-c2nc3c4ccccc4c4ccccc4c3[nH]2)c1,13µM*[quencher],5%,41,?,-12%,?
O=C(Cn1c(=O)n(-c2ccccc2)c(=O)c2ccc(C(=O)NCc3ccc4c(c3)OCO4)cc21)Nc1ccc(F)c(Cl)c1,-25%,2%,·,25µM*,0%,6%
CCOC(=O)C1(C)/C(=N/Nc2ccccc2OC)C(=O)C(=O)N1c1ccccc1 (stereo not given),-15%,-10%,·,-11%,-3%,16µM*
Cc1ccc2c(c1)c(C)cc[n+]2Cc1ccccc1,-13%,4%,-30,9%,1%,-19%
COc1ccc(-c2cc(-c3c(O)c(OC)c4occc4c3OC)[nH]n2)cc1,13µM*[quencher],10%,21,14%,-11%,11µM*
Cc1nc(NC(=O)c2cccnc2)ccc1Br,-3%,3%,?,-1%,3%,-11%
CC(=O)CSc1nnc(Cc2ccc3c(c2)OCO3)o1,3%,-2%,-100*,2%,-1%,0%
Cc1cccc2cc(C3CC(c4ccco4)=NN3S(=O)(=O)c3ccccc3)c(Cl)nc12 (stereo not given),-7%,2%,-91*,-8%,-2%,3%
COc1ccc(CNc2nc(-c3ccoc3)nc3ccccc23)c(OC)c1,?,7%,·,-12%,-24%,?
Cc1ccc(NS(=O)(=O)c2ccc3[nH]c(=O)[nH]c3c2)c(C)c1,1%,-10%,·,-1%,-1%,0%
Fc1ccc(F)c(NC(=S)NCCc2ccccc2)c1,-19%,10%,·,-13%,-3%,-4%
COc1ccccc1C1CN(c2ccc(F)cc2F)N=C1c1cccs1 (stereo not given),?,-10%,-94*,?,0%,-14%
CC1(C)C2CCC(C2)C1(C)NC(=O)C[N+](C)(C)C (stereo not given),-10%,1%,·,-7%,-1%,-8%
O=C(Nc1cccc(O)c1)c1ccc(Br)cc1,-17%,10%,-128*,1%,0%,-8%
COc1ccccc1N1CCN(C(=O)c2cc(-c3ccc(Cl)cc3)on2)CC1,-11%,8%,?,0%,-1%,-21%
CC(=O)c1ccc(NS(=O)(=O)c2ccc3ccccc3c2)cc1,-22%,3%,-20,-10%,1%,-15%
CCc1c(C(=O)Nc2cc(C)ccc2OC)[nH]c(C)c1C(C)=O,-5%,-8%,-94*,13%,1%,-3%
SMILES,Tau fluor counter,TRb SRC2 PPI,PNC inhibitor,Tau fibril FP,TR SRC2 fluor cs,Tau ThT inhib
COc1ccc(Nc2nc3ccccc3s2)cc1,14%,-7%,·,4%,-11%,13%
CN(C)CC(=O)N1c2ccccc2CCc2ccc(NC(=O)c3ccc(N)cc3)cc21,-23%,9%,-85*,4%,-14%,?
O=C(NN1C(=O)/C(=C\c2ccc(O)c([N+](=O)[O-])c2)SC1=S)c1ccccc1Cl,?,6%,·,14%,-7%,3.2µM*
COc1ccccc1C(=O)OCc1ccc2sc(C)nc2c1,-14%,-2%,·,-2%,-2%,?
Cc1csc(SCC(=O)Nc2ccc(Cl)cn2)n1,-3%,-11%,?,1%,2%,-9%
Nc1ccc(-c2cnc(-c3ccc(N)cc3)nc2)cc1,-26%,13%,-123*,1%,-13%,?
CC(=O)/C(=C/N(C)C)C(=O)Nc1ccc(Cl)cc1Cl,-3%,-2%,·,8%,-1%,-3%
CCOc1cc2nc(-c3ccc(OC)c(OC)c3)nc(NCCCN3CCOCC3)c2cc1OC,?,-13%,8,-8%,-3%,8%
O=C(NCc1ccccc1Cl)c1cnc(N2CCCCC2)c2ccccc12,-7%,-15%,·,7%,1585µM*[quencher],-10%
Cc1ccc(NC(=O)/C(C#N)=C/c2cc(C)n(-c3ccc(F)cc3)c2C)cc1C,1%,-3%,·,-4%,2%,-2%
C/C(=N/NC(=O)c1cc2ccccc2cc1O)C1C(=O)c2ccccc2C1=O,14µM*[quencher],20%,-28,-1%,40µM*[quencher],2.5µM*
CS(=O)(=O)N(CC(=O)N1CCCCCC1)Cc1ccc(Cl)cc1,-17%,3%,-107*,-1%,-5%,-23%
Cc1cc(C)cc(NC2=C(c3ccccc3)C(=O)c3ccccc32)c1,7.9µM*[quencher],-4%,·,4%,-5%,?
CCCCN(CCCNC(=O)c1cc(Nc2ccc(OC)cc2OC)nc2ccccc12)Cc1ccccc1,10µM*[quencher],5%,·,15%,-3%,?
O=C(COc1ccc(Br)cc1)N(Cc1ccccc1)c1ccccn1,-8%,-3%,18,6%,2%,-11%
CNCc1ccccc1Sc1cc(O)ccc1O,18µM*[quencher],-7%,-21,32µM*,-5%,18µM*
